{"source": "PubChem BioAssay AID1850", "about": "(Southern Research Specialized Biocontainment Screening …, 2009)", "note": "About 1,000 (0.32%) of roughly 310,000 compounds were called active. A selection follows. Entries with a potency or affinity are not part of this list. Unmarked numbers belong to inactive results. No rule for the calls is given here."}
{"assay": "PhoP regulon inhibitors, Salmonella typhi PhoP promoter GFP reporter, confirmatory (AID 1850);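 also: 0% = induced wells with vehicle and 100% = uninduced wells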", "conditions": "fluorescence, 4 h, at 50 µM, active compounds read high", "units": {"inhibition": "%"}}
{"smiles": "N=c1ccn2c(n1)O[C@H]1[C@@H](CO)[C@H](O)O[C@H]12", "inhibition": 2.95}
{"smiles": "CCOC(=O)c1cn(-c2ccc(F)c(F)c2)c2c(F)c(F)c(F)c(F)c2c1=O", "inhibition": -9.71}
{"smiles": "COC(=O)c1ccc(C)c(NC(=S)NCc2ccc(Cl)cc2)c1", "inhibition": -7.26}
{"smiles": "COC(=O)c1cc(NC(=S)NCc2ccc(Cl)cc2)cc(C(=O)OC)c1", "inhibition": -2.32}
{"smiles": "O=C(Nc1ccccc1)O/N=C(\\c1ccccc1)c1ccccn1", "inhibition": -16.2}
{"smiles": "Cc1cccc[n+]1CC(=O)Nc1ccc([N+](=O)[O-])cc1", "inhibition": 1.95}
{"smiles": "Cc1ccc[n+](CC(=O)Nc2ccc([N+](=O)[O-])cc2)c1", "inhibition": 6.66}
{"smiles": "N#Cc1ccccc1NC(=O)CSc1nnc(-c2ccccc2)n1-c1ccccc1", "inhibition": 0.92}
{"smiles": "COc1ccc2c(c1OC)C(=O)N(c1ccc(O)cc1)C2=O", "inhibition": -3.53}
{"smiles": "COc1ccc2c(c1OC)C(=O)N(c1ccccc1)C2=O", "inhibition": 9.99}
{"smiles": "CCN(C(=S)NCc1ccccc1)c1ccccc1", "inhibition": -2.51}
{"smiles": "Cc1c(NC(=O)C(=O)/C=C(\\O)c2ccc(Cl)cc2)c(=O)n(-c2ccccc2)n1C", "inhibition": -8.97}
{"smiles": "Cc1cc(C)nc(N/N=C/c2ccccc2)n1", "inhibition": -1.28}
{"smiles": "O=C(N/N=C/c1ccccn1)c1ccc(Br)cc1", "inhibition": 8.46}
{"smiles": "Cc1ccc(/C=N/NC(=O)c2cccs2)s1", "inhibition": -3.78}
{"smiles": "O=C(N/N=C/c1ccncc1)c1cccs1", "inhibition": -16.1}
{"smiles": "O=C(N/N=C/c1ccccn1)c1ccncc1", "inhibition": 10.1}
{"smiles": "O=C(N/N=C/c1ccccn1)c1ccco1", "inhibition": 8.62}
{"smiles": "O=C(N/N=C/c1ccc(Br)s1)c1cccs1", "inhibition": 5.12}
{"smiles": "CC(C)NC(=O)NC(=O)COC(=O)CCOc1ccccc1", "inhibition": 1.53}
{"smiles": "O=C(CC1(CC2=NS(=O)(=O)c3ccccc3N2)CCCC1)NCCc1ccccc1", "inhibition": -20.4}
{"smiles": "O=C(NCC1CC1)c1cc(-c2ccccc2)nn1CC1CC(c2cccc([N+](=O)[O-])c2)=NO1", "note": "(stereo not drawn)", "inhibition": 4.4}
{"smiles": "Cc1ccc(Cl)cc1N1CCN(S(=O)(=O)c2c(C)[nH]c(=O)[nH]c2=O)CC1", "inhibition": 8.84}
{"smiles": "C=CCNC(=S)N1CCN(c2cc3c(cc2F)c(=O)c(C(=O)O)cn3CC)CC1", "inhibition": -3.14}
{"smiles": "CCn1cc(C(=O)O)c(=O)c2cc(F)c(N3CCN(C(=S)NC(=O)c4c(OC)cccc4OC)CC3)cc21", "inhibition": 3.3}
{"smiles": "Cn1nnnc1SCC(=O)NCCCc1ccccc1", "inhibition": 0.19}
{"smiles": "Cc1cccc(NC(=O)COC(=O)Cc2c[nH]c3ccccc23)c1C", "inhibition": -3.69}
{"smiles": "O=C(NC(=S)NCc1cccnc1)c1cc(Br)ccc1Cl", "inhibition": -7.31}
{"smiles": "O=C(COc1ncnc2ccccc12)NCC1CCCO1", "note": "(stereo not drawn)", "inhibition": 7.4}
{"smiles": "Cc1cc(S(=O)(=O)Nc2cccc([N+](=O)[O-])c2)c(C)s1", "inhibition": -6.89}
{"smiles": "O=C(NNS(=O)(=O)c1ccccc1[N+](=O)[O-])c1cccc([N+](=O)[O-])c1", "inhibition": -5.01}
{"smiles": "Cc1occc1C(=O)NC(C)C12CC3CC(CC(C3)C1)C2", "note": "(stereo not drawn)", "inhibition": 2.3}
{"smiles": "CCC1(CC)Cc2ccccc2C(CC(=O)N2CCOCC2)=N1", "inhibition": -0.09}
{"smiles": "COc1ccc(/C=C/C(=O)c2cc(Cl)cc(Cl)c2O)c(OC)c1", "inhibition": 1.28}
{"smiles": "Cc1ccc(C(C[N+](=O)[O-])c2c(-c3ccccc3O)[nH][nH]c2=O)cc1", "note": "(stereo not drawn)", "inhibition": 3.54}
{"smiles": "O=c1[nH][nH]c(-c2ccccc2O)c1C(C[N+](=O)[O-])c1ccccc1", "note": "(stereo not drawn)", "inhibition": 10.2}
{"smiles": "Cc1ccc2c(C)c(C(=O)Nc3cccnc3)oc2c1", "inhibition": -1.18}
{"smiles": "CCN(CC)S(=O)(=O)c1ccc(/C=C/C(=O)Nc2ccc(Br)cc2F)cc1", "inhibition": -3.09}
{"smiles": "COc1cc(Nc2c3c(nc4ccccc24)CCC3)cc(OC)c1OC", "inhibition": -13.8}
{"smiles": "c1ccc2c(Nc3ccc4c(c3)OCCO4)c3c(nc2c1)CCCC3", "inhibition": -7.16}
{"smiles": "COc1ccc(Nc2c3c(nc4ccc(C)cc24)CCC3)cc1", "inhibition": 26.7}
{"smiles": "CC(=O)c1ccc(Nc2c3c(nc4ccccc24)CCCC3)cc1", "inhibition": -0.46}
{"smiles": "N#Cc1cccc(Nc2c3c(nc4ccccc24)CCC3)c1", "inhibition": -6.96}
{"smiles": "Cc1ccc2nc3c(c(Nc4ccccc4)c2c1)CCC3", "inhibition": 1.9}
{"smiles": "c1ccc(Nc2c3c(nc4ccccc24)CCC3)cc1", "inhibition": -12.1}
{"smiles": "c1ccc2c(Nc3ccc4c(c3)OCCO4)c3c(nc2c1)CCC3", "inhibition": 19.5}
{"smiles": "O=C(O)C1C2CCC(C2)C1C(=O)N1CCCC1", "note": "(stereo not drawn)", "inhibition": 6.43}
{"smiles": "COc1ccc(S(=O)(=O)N(C)CC(=O)NCCC2=CCCCC2)cc1OC", "inhibition": 9.61}
